The source made the active and inactive calls.
Assays:
[1] = E. coli DRC41 culture turbidity changes, primary screen, E. coli filamentation inducer project, strain DRC41, OD650, 48 h (AID 1152);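 also: E. coli MC1000 strain DRC41 lacking acrAB efflux pump and sulA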; conditions: E. coli DRC41 (acrAB sulA), higher = more signal, called active from +8 up or from −8 down
[2] = small-molecule binders of probe aLefty1, primary screen, biochemical, small-molecule microarray, 635/667 nm fluorescence (AID 1153); conditions: higher = more signal;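 also: score merges spot fluorescence with signal-to-noise ratio from the scanned slide images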
[3] = PSAC antagonists in infected red cells, primary screen, cell-based, P. falciparum Indochina, OD700, 1 h (AID 1154); conditions: P. falciparum Indochina infected RBC osmotic lysis, higher = more signal, called active from +8 up or from −8 down
[4] = PSAC antagonists in infected red cells, primary screen, cell-based, P. falciparum Indochina, OD700, 2 h (AID 1155);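 also: lysis reports solute entry through the parasite surface anion channel PSAC; channel blockers reduce lysis of infected cells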; conditions: P. falciparum Indochina infected erythrocytes, osmotic lysis OD700; higher = more signal, called active from +8 up or from −8 down
[5] = osmotic lysis modulators in infected erythrocytes, primary screen, PSAC antagonist project, cell-based, P. falciparum Indochina, OD700, 3 h (AID 1156); conditions: higher = more signal, called active from +8 up or from −8 down
[6] = PSAC antagonists in infected red cells, primary screen, cell-based, P. falciparum Indochina, OD700, 18 h (AID 1157); conditions: P. falciparum Indochina infected erythrocytes, osmotic lysis OD700, 18 h; higher = more signal, called active from +8 up or from −8 down
[7] = modulators of S6 phosphorylation in cells, primary screen, cell-based, A549, cytoblot, luminescence, serum-stimulated (AID 1158); conditions: A549 phospho-S6 cytoblot, 5 h, higher = more signal;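 also: serum-stimulated A549 lung adenocarcinoma cells; signal is phosphorylated S6 detected by cytoblot immunostaining with HRP secondary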
[8] = target: NADPH oxidase 2 (Homo sapiens) (UniProt P04839); experiment: NOX2-dependent H2O2 signal modulators, primary screen, NOX inhibitor project, cell-based, HEK293-NOX2, PMA-stimulated, Amplex Red fluorescence (AID 1159); conditions: 45 min, higher = more signal, called active from +8 up or from −8 down; also: test concentration not given here
[9] = target: NADPH oxidase 4 (Homo sapiens) (UniProt Q9NPH5); experiment: NOX4-dependent H2O2 signal modulators, primary screen, NOX inhibitor project, cell-based, HEK293-NOX4, tetracycline-induced, Amplex Red fluorescence (AID 1160); conditions: 45 min, higher = more signal, called active from +8 up or from −8 down
[10] = target: NADPH oxidase 5 (Homo sapiens) (UniProt Q96PH1); experiment: NOX5-dependent H2O2 signal modulators, primary screen, NOX inhibitor project, cell-based, HEK293-NOX5, Amplex Red fluorescence (AID 1161); conditions: HEK293-NOX5, ionomycin, 45 min, higher = more signal
Sequence of NADPH oxidase 5 (Homo sapiens) (Q96PH1 whole entry, looked up): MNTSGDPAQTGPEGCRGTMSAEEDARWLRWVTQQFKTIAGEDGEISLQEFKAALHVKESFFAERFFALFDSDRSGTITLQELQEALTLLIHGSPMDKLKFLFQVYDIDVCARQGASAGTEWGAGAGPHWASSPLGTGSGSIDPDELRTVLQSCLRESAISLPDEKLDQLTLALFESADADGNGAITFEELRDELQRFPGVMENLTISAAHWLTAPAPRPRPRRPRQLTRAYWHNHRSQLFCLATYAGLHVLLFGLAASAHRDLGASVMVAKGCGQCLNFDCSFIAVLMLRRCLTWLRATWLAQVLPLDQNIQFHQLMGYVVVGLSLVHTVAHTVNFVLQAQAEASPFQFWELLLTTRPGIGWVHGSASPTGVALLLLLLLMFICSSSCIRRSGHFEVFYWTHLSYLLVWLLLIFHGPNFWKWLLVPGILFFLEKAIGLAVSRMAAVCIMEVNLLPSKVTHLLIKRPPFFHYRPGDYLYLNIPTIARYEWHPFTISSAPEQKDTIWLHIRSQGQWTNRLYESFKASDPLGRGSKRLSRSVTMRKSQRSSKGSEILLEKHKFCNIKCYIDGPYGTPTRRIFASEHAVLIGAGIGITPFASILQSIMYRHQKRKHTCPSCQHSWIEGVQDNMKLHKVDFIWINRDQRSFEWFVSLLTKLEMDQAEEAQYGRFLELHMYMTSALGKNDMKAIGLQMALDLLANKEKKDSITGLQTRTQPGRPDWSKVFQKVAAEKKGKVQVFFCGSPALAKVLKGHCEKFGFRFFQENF

Sequence of NADPH oxidase 2 (Homo sapiens) (P04839 whole entry, looked up): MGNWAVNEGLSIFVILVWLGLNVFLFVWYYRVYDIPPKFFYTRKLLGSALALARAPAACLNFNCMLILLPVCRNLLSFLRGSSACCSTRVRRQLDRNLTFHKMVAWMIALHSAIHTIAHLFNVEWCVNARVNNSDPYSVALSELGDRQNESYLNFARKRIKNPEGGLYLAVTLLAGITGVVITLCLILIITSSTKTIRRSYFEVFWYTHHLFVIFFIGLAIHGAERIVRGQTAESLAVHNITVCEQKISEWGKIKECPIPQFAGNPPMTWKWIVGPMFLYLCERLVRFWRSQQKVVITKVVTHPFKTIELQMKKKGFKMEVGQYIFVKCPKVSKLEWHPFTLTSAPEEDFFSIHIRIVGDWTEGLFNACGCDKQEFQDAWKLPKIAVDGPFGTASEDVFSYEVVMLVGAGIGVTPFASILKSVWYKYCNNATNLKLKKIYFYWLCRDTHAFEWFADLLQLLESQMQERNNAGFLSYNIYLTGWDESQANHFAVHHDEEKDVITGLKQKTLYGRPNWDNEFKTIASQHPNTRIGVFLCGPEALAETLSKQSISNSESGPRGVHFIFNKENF
Sequence of NADPH oxidase 4 (Homo sapiens) (Q9NPH5 whole entry, looked up): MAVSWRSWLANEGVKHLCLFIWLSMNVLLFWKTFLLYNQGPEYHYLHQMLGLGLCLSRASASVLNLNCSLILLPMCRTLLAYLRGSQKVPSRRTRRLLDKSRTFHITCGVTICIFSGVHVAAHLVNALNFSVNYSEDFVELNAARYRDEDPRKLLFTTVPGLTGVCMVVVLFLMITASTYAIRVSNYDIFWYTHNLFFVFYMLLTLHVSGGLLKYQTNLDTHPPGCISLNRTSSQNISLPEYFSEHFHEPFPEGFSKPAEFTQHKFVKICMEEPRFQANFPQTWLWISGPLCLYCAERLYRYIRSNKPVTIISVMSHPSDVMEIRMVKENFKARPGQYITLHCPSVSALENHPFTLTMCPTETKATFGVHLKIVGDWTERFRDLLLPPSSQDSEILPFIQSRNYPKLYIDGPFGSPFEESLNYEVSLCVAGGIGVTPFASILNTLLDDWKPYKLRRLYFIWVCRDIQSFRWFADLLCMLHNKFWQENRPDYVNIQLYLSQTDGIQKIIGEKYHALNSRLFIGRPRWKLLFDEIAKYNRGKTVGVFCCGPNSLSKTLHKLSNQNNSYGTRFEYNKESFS

| Compound | z-score [1] | composite z-score [2] | z-score [3] | z-score [4] | z-score [5] | z-score [6] | z-score [7] | z-score [8] | z-score [9] | z-score [10] |
| --- | --- | --- | --- | --- | --- | --- | --- | --- | --- | --- |
| COc1ccc(C#Cc2ccc3c(c2)[C@]2(C(=O)N3)[C@H](C(=O)N3CCc4cc(OC)c(OC)cc4C3)[C@H]3C(=O)O[C@H](c4ccccc4)[C@H](c4ccccc4)N3[C@@H]2c2ccc(O)cc2)cc1 | -0.658 (inactive) | 0.0839 | 0.488 (inactive) | 0.216 (inactive) | -0.103 (inactive) | 0.296 (inactive) | -0.203 | 1.32 (inactive) | 0.574 (inactive) | -0.523 |
| C=CCN1Cc2ccccc2C[C@@]2(N=C(c3ccc(OCCCO)cc3)O[C@H]2c2ccccc2)C1=O | 0.404 (inactive) | 0.57 | 28.1 (active) | 23.6 (active) | 2.55 (inactive) | 5.74 (inactive) | 0.624 | -5.76 (inactive) | -0.323 (inactive) | -3.72 |
| C[n+]1ccc(CCCO)cc1 | -0.885 (inactive) | 0.33 | 0.599 (inactive) | -0.0234 (inactive) | 1.87 (inactive) | 0.131 (inactive) | -0.283 | 0.176 (inactive) | -0.435 (inactive) | -1.72 |
| C[C@H]1C2=C3C(CC[C@H]4C(OCc5ccc(F)cc5C(F)(F)F)OC[C@](C)([C@@H]34)N(C(=O)OC(C)(C)C)C2)C2COC(=O)OCC21 (stereo not given in full) | -2.42 (inactive) | 0.739 | 2.68 (inactive) | 0.368 (inactive) | 1.19 (inactive) | 1.11 (inactive) | -0.139 | -0.0545 (inactive) | -2.17 (inactive) | -1.09 |
| O=C(NC1CC1)[C@@H]1c2ccccc2C(=O)N(Cc2ccccc2)[C@H]1c1ccc(CO)cc1 | 0.651 (inactive) | 0.0191 | 2.58 (inactive) | 0.258 (inactive) | 1.38 (inactive) | 0.0604 (inactive) | 0.666 | -0.962 (inactive) | 0.623 (inactive) | -1.52 |
| CC(=O)N1Cc2ccccc2C[C@]2(N=C(c3ccc(OCCCO)cc3)O[C@@H]2c2ccccc2)C1=O | 1.23 (inactive) | -0.0536 | 26 (active) | 16.1 (active) | 1.17 (inactive) | 3.32 (inactive) | 0.463 | -1.31 (inactive) | 0.13 (inactive) | -1.9 |
| CCOC(=O)C1=CC[C@@H](c2ccccc2C(F)(F)F)N(S(=O)(=O)c2ccc(C)cc2)C1 | -0.007 (inactive) | 0.743 | 0.565 (inactive) | -0.555 (inactive) | -0.892 (inactive) | -1.92 (inactive) | 0.39 | 0.17 (inactive) | -0.742 (inactive) | -0.836 |
| COc1ccc([Si](C)(C)[C@@H]2[C@@H](CC(=O)N3CCC[C@H]3CO)O[C@]3(C(=O)N(Cc4ccc(N5C(=O)c6cccc7cccc5c67)cc4)c4ccccc43)[C@H]2C)cc1 | 1.13 (inactive) | -0.0984 | 5.77 (inactive) | 1.71 (inactive) | 1.06 (inactive) | 0.918 (inactive) | 0.486 | 3.1 (inactive) | 1.37 (inactive) | 4.38 |
| NCCCCCNC(=O)[C@@H]1C[C@@H]2C(=O)N[C@@H](CCCCN)C(=O)N2[C@@H]1c1cccc(OCCO)c1 | 1.17 (inactive) | -0.432 | 0.539 (inactive) | 0.0681 (inactive) | 1.24 (inactive) | 0.0802 (inactive) | -0.157 | 0.141 (inactive) | 0.557 (inactive) | 0.582 |
| CC(=O)n1cc(C(O)C2C=CC3C(=O)N(c4ccccc4)C(=O)C3N2Nc2ccccc2)c2ccccc21 (stereo not given) | -1.45 (inactive) | 0.681 | 20.1 (active) | 2.76 (inactive) | 1.12 (inactive) | -0.568 (inactive) | 1.32 | -3.07 (inactive) | -4.86 (inactive) | -4.68 |
| O=C1O[C@H](c2ccccc2)[C@H](c2ccccc2)N2[C@H]1[C@@H](C(=O)O)[C@]1(C(=O)Nc3ccccc31)[C@H]2c1ccc(O)cc1 | -0.611 (inactive) | -0.0501 | 1.26 (inactive) | 0.789 (inactive) | -0.236 (inactive) | 0.678 (inactive) | 0.374 | -0.295 (inactive) | -0.697 (inactive) | 1.31 |
| C=C1C2CC3C(=C4C(CO[C@@H]4[C@H]4CCCN4S(=O)(=O)c4ccccc4[N+](=O)[O-])C4C(=O)N(C)C(=O)C34)CC2C(=O)N1C (stereo not given in full) | -0.523 (inactive) | -0.147 | 4.07 (inactive) | 0.0975 (inactive) | -0.513 (inactive) | -0.0387 (inactive) | 0.0973 | 0.228 (inactive) | 0.569 (inactive) | 0.751 |
| COCC(=C=CC[C@H](O)c1cccc(OCCO)c1)C[C@H](O)c1ccccn1 | 0.941 (inactive) | -0.198 | 8.86 (active) | 1.16 (inactive) | 1.49 (inactive) | 0.674 (inactive) | 0.789 | -0.142 (inactive) | 0.154 (inactive) | -0.772 |

Source: PubChem BioAssay
